Positions count from the first letter of the chain named.
How the values were obtained:
Assay in all cases: protein-binding microarray (PBM); PBM: ~300 nM protein, 6 mM HEPES pH 7.8, 80 mM KCl, 0.5 mM EDTA, 0.5 mM EGTA, 6% glycerol, 35 ng/ul poly-dIdC, 1% milk, 1 h, room temperature; Ap Aiptasia and Nv Nematostella (sea anemones) / Co Capsaspora / Aq Amphimedon (sponge) / Dm Drosophila / Hu human; RHD is the Rel homology domain; high values mean tight binding
Details in all cases: dsDNA, one strand shown
GST-Ap-NF-kB RHD = target: T1, GST-Ap-NF-kB RHD (Exaiptasia pallida (Aiptasia), UniProt A0A913YAJ5 2-422)
T1 sequence: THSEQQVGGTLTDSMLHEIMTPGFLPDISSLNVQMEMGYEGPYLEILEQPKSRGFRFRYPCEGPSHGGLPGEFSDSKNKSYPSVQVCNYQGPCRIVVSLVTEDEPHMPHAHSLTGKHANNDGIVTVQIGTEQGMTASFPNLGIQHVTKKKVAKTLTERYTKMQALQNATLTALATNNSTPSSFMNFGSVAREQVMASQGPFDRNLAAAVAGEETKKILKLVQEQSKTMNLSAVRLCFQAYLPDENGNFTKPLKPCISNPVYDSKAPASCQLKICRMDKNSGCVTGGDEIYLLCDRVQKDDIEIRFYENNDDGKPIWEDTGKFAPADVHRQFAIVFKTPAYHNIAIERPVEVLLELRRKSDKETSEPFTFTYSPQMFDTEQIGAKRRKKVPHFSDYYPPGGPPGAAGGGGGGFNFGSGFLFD

[1] = target: T2, GST-Nv-NF-kB (Cys allele) (Nematostella vectensis, UniProt E5G601 2-411)
T2 sequence: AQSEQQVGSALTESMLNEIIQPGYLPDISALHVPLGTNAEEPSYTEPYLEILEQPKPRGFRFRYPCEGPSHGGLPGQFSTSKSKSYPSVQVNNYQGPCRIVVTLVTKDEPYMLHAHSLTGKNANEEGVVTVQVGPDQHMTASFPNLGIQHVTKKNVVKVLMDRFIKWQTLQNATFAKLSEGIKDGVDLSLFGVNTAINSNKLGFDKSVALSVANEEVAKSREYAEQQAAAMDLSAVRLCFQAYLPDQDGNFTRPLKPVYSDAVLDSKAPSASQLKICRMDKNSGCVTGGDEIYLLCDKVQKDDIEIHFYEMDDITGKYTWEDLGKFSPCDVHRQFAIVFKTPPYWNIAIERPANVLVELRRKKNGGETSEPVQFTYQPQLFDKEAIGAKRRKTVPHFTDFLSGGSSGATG

[2] = target: T3, GST-Nv-NF-kB (Ser allele) (Nematostella vectensis, UniProt A7UNT2 2-411)
T3 sequence: T2 sequence with Q21R, C66S, S207N, E215Q, V217A, E225K, A268E, D399E

GST-Co-NF-kB = target: T4, GST-Co-NF-kB (Capsaspora owczarzaki, UniProt F1ARL5 200-546)
T4 sequence: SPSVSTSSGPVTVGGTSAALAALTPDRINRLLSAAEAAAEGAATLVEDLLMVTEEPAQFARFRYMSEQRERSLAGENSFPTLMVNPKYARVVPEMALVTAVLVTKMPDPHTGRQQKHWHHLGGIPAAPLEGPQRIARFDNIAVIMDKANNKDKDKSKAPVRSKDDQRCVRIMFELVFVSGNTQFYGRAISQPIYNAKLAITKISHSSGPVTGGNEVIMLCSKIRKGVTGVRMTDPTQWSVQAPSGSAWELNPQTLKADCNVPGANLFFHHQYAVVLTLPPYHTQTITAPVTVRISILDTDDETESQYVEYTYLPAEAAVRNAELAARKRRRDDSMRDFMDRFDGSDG

GST-Dm-Relish = target: T5, GST-Dm-Relish (Drosophila melanogaster, UniProt Q94527 99-473)
T5 sequence: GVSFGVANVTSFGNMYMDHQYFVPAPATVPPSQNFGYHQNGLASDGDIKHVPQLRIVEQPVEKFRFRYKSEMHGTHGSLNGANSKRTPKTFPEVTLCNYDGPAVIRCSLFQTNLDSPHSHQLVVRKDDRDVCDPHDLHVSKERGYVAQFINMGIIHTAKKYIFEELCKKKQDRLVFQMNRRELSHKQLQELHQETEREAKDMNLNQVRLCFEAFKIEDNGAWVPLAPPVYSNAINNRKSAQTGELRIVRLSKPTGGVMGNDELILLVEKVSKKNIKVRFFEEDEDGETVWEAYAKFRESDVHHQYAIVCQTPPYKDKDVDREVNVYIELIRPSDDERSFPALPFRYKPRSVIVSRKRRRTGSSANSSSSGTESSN

GST-Aq-NF-kB = target: T6, GST-Aq-NF-kB (Amphimedon queenslandica, UniProt A9Y5G7 2-389)
T6 sequence: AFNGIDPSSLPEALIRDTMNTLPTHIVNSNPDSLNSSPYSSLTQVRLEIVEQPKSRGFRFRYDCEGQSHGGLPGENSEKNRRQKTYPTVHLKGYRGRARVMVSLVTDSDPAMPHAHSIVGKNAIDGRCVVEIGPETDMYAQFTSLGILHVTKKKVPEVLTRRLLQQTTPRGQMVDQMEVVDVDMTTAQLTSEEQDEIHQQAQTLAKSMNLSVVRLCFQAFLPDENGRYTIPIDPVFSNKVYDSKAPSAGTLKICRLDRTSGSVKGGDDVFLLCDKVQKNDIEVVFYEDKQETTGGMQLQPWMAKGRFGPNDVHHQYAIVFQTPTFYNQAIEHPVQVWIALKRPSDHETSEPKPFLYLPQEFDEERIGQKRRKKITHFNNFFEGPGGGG

GST-Hu-p50 = GST-Hu-p50 (Homo sapiens, UniProt P19838 7-356)
Chain of GST-Hu-p50 (P19838 7-356): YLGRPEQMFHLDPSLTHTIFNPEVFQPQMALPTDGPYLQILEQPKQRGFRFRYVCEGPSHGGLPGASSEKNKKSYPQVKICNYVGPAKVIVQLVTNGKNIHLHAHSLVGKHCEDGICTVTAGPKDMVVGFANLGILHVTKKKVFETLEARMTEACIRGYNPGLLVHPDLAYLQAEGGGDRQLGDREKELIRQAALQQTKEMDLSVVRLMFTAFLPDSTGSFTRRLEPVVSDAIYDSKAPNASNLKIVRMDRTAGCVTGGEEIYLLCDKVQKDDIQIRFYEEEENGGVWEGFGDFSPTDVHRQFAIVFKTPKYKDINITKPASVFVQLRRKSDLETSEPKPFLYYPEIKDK

| Sequence | binding signal (GST-Ap-NF-kB RHD) | binding signal [1] | binding signal [2] | binding signal (GST-Co-NF-kB) | binding signal (GST-Dm-Relish) | binding signal (GST-Aq-NF-kB) | binding signal (GST-Hu-p50) |
| --- | --- | --- | --- | --- | --- | --- | --- |
| CCGATTAACATCAGTAAATCCCATGATGTTAATCGGGTCTTGATTCGCTTGACGCTGCTG | 1.49 z-score | 1.09 z-score | 1.18 z-score | 1.48 z-score | 7.4 z-score | 2.3 z-score | 1.94 z-score |
| CCGATTAACATCAAATTTCCCCCTGATGTTAATCGGGTCTTGATTCGCTTGACGCTGCTG | 9.03 z-score | 9.93 z-score | 12.8 z-score | 12.3 z-score | 7.24 z-score | 7.79 z-score | 7.66 z-score |
| CCGATTAACATCAGGGGAAACCCTGATGTTAATCGGGTCTTGATTCGCTTGACGCTGCTG | 10.2 z-score | 11.4 z-score | 10.8 z-score | 7.22 z-score | 10 z-score | 9.57 z-score | 7.44 z-score |
| CCGATTAACATCAAAAACTCCCCTGATGTTAATCGGGTCTTGATTCGCTTGACGCTGCTG | 9.29 z-score | 8.96 z-score | 9.57 z-score | 6.91 z-score | 8.62 z-score | 8.06 z-score | 6.46 z-score |
| CCGATTAACATCACCTTTTTCCCTGATGTTAATCGGGTCTTGATTCGCTTGACGCTGCTG | 3.29 z-score | 4.53 z-score | 6.24 z-score | 5.31 z-score | 1.92 z-score | 3.4 z-score | 4.16 z-score |
| CCGATTAACATCAAGTAACCCCCTGATGTTAATCGGGTCTTGATTCGCTTGACGCTGCTG | 6.04 z-score | 4.44 z-score | 4.98 z-score | 3.76 z-score | 6.97 z-score | 5.32 z-score | 5.24 z-score |
| CCGATTAACATCAAGGGGAATACTGATGTTAATCGGGTCTTGATTCGCTTGACGCTGCTG | 8.04 z-score | 9.26 z-score | 8.56 z-score | 6.16 z-score | 6.38 z-score | 6.62 z-score | 6.33 z-score |
| CCGATTAACATCAAGACTCCCCCTGATGTTAATCGGGTCTTGATTCGCTTGACGCTGCTG | 6.35 z-score | 5.25 z-score | 5.92 z-score | 5.87 z-score | 4.5 z-score | 5.15 z-score | 5.69 z-score |
| CCGATTAACATCAAAATTCCCACTGATGTTAATCGGGTCTTGATTCGCTTGACGCTGCTG | 3.89 z-score | 5.68 z-score | 5.15 z-score | 4.31 z-score | 5.55 z-score | 4.54 z-score | 4.27 z-score |
| CCGATTAACATCAAAAGTCCCCGTGATGTTAATCGGGTCTTGATTCGCTTGACGCTGCTG | 8.32 z-score | 8.18 z-score | 7.85 z-score | 4.26 z-score | 9.25 z-score | 7.44 z-score | 6.58 z-score |
| CCGATTAACATCAGGACCCCCCCTGATGTTAATCGGGTCTTGATTCGCTTGACGCTGCTG | 7.35 z-score | 4.56 z-score | 3.23 z-score | 2.94 z-score | 6.37 z-score | 7.44 z-score | 4.44 z-score |

Reference: article PMC5700166
